From publication PMC4552634, “A New Set of Chemical Starting Points with Plasmodium falciparum Transmission-Blocking Potential for Antimalarial Drug Discovery” (PLoS ONE, 2015)
Read-outs that look alike come from different tables or passages of the source. Hit rate of the full screen: of about 13,000 compounds, about 3,200 (25%) showed an effect of 50% or more. This is one part of the list.

Tested on: P. falciparum stage V gametocytes
Design: BacTiter-Glo ATP luminescence viability of purified stage V gametocytes in 384-well plates, per cent inhibition versus DMSO
Conditions: 48 h, 5 µM, inhibitor

SMILES | % Inhibition | % Inhibition (% Inhibition)
O=C(/C=C/c1ccc(Cl)c(Cl)c1)NCCCCCN1[C@@H]2CC[C@H]1CC(c1c[nH]c3ccc(O)cc13)C2 (stereo partly shown) [TCMDC-139295] | – | 11.46%
COc1ccc(-c2csc3ncnc(Cl)c23)cc1OC [TCMDC-125316] | 38.88% | –
Cc1cccc2nc(-c3ccc(-c4ccc(CNCCc5ccncc5)cc4)cc3)[nH]c12.O=C(O)C(F)(F)F [TCMDC-132855] | 4.84% | –
CN(C)C(CNC(=O)c1cc(-c2ccncc2)c(-c2ccc(NC(=O)Nc3cccc(Cl)c3)cc2)o1)c1ccccc1 (stereo not drawn) [TCMDC-135781] | -15.22% | –
CN1CCC(c2c[nH]c3ccc(NC(=O)Nc4ccc(-c5ccncc5)c(Cl)c4Cl)cc23)CC1 [TCMDC-139179] | -11.47% | –
CC(CCON1C(N)=NC(N)=NC1(C)C)c1ccc(Cl)c(Cl)c1 (stereo not shown) [TCMDC-123922] | 56.56% | –
COc1ccc2nccc(N3CCC(CCNCc4ccc5c(n4)NC(=O)CO5)CC3)c2c1.Cl [TCMDC-141904] | -28.1% | –
CC[C@H]1CN2CC[C@H]1C[C@H]2[C@H](O)c1ccnc2ccc(C#N)cc12 [TCMDC-138234] | 18.99% | –
N#Cc1c(Cl)cccc1Oc1ccc(S(=O)(=O)NC2CCC(CN3CCC(c4c[nH]c5ccccc45)CC3)CC2)cc1 (stereo not shown) [TCMDC-140167] | – | 10.9%
CC(=O)Nc1ccc(CN2CCC(NC(=O)c3ccc(-c4cccc(F)c4)s3)CC2)cc1 [TCMDC-134333] | 6.679% | –
COc1ccc(-c2cc(C(=O)N3CCc4ccccc43)c3ccccc3n2)cc1OC [TCMDC-123715] | -27.24% | –
O=C(C=Cc1ccc(F)c(Br)c1)NC1CCC(CN2CCC(c3c[nH]c4ccccc34)CC2)CC1 (stereo not shown) [TCMDC-139908] | – | 99.67%
NC(N)=Nc1nc(-c2ccc(N=C(N)N3CCC[C@H]3CN3CCCC3)cc2)cs1 [TCMDC-139612] | 25.87% | –
Cc1ccc2c(c1)c(C1CCN(C(=O)c3ccc([N+](=O)[O-])o3)CC1)cn2C [TCMDC-124787] | 93.47% | –
NC(=O)c1ccc2[nH]cc(C3CCN(CC4CCC(NC(=O)/C=C/c5ccc(Cl)c(Cl)c5)CC4)CC3)c2c1 (stereo not shown) [TCMDC-139886] | – | 70.38%
Cc1cccc2[nH]c(-c3ccc(-c4ccc(NC(=O)C(C)CN(C)C)cc4)cc3)nc12 (stereo not drawn) [TCMDC-137105] | -73.49% | –
CC(C)Cc1nc2nc(N)nc(N)c2cc1C(C)C [TCMDC-137930] | 2.497% | –
CC(C)NCC(O)Cn1c2ccc(Br)cc2c2cc(Br)ccc21 (stereo not drawn) [TCMDC-124100] | 43.74% | –
Clc1ccc2c(NCc3ccccc3)ccnc2c1 [TCMDC-125506] | -30.27% | –
O=C(Nc1cccc(-c2nn3ccccc3c2-c2ccnc(Nc3ccc(Cc4ccncc4)cc3)n2)c1)c1c(F)cccc1F [TCMDC-135845] | -48.11% | –
CC1(C)N=C(N)N=C(N)N1OCc1cc(Cl)cc2c1OCOC2 [TCMDC-131577] | 12.67% | –
O=C(/C=C/c1ccc([N+](=O)[O-])cc1)NC1CCC(CN2CCC(c3c[nH]c4ccccc34)CC2)CC1 (stereo not shown) [TCMDC-139934] | – | 72.83%
Cn1c(Nc2cc(C(C)(C)C)on2)nc2cc(Nc3ccnc(Nc4cccc(S(=O)(=O)N5CCOCC5)c4)n3)ccc21 [TCMDC-134098] | 97.72% | –
COc1ccccc1C1CN(CCNC(=O)c2ncc(C)[nH]2)Cc2ccccc2O1 (stereo not drawn) [TCMDC-124657] | -1.409% | –

SMILES | % Inhibition | % Inhibition (% Inhibition)
O=C1COc2ccc3ccccc3c21 [TCMDC-123508] | 4.476% | –
COc1ccc2nc(C)cc(Nc3ccc(Cl)c(Cl)c3)c2c1 [TCMDC-124166] | 19.57% | –
O=C(/C=C/c1ccc(Cl)cc1)NC1CCC(CN2CCC(c3c[nH]c4ccccc34)CC2)CC1 (stereo not shown) [TCMDC-139716] | – | 101.2%
O=C(Nc1cccc(C(F)(F)F)c1)NC1CCN(c2ccnc3cc(Cl)ccc23)CC1 [TCMDC-133567] | -12.77% | –
CN(Cc1ccccc1)C1CCN(c2cc(NC(=O)c3cccc(F)c3)ccn2)CC1 [TCMDC-135000] | -5.844% | –
O=C(C1CCCCC1)N1CCOC(CCN2CCC(c3ccccc3)CC2)(c2ccc(Cl)c(Cl)c2)C1 (stereo not shown) [TCMDC-135329] | -33.1% | –
COc1ccc2nccc(N3CCN(CCNCc4ccc5c(n4)NC(=O)CO5)CC3)c2c1.Cl [TCMDC-141961] | 30.82% | –
CCN(CC)CCN(Cc1ccc(-c2ccc(Cl)cc2)cc1)C(=O)Cn1cc(CN(C)C)c(=O)nc1SCc1ccc(F)cc1 [TCMDC-140406] | 107.7% | –
Cc1ccc2[nH]cc(C3CCN(CC4CCC(NC(=O)/C=C/c5ccc(Cl)c(Cl)c5)CC4)CC3)c2c1 (stereo not shown) [TCMDC-139629] | – | 74.07%
Nc1nccc2ccc(-c3cccc(O)c3)cc12 [TCMDC-136758] | 44.67% | –
CC[C@H](C)[C@H](NC(=O)[C@H](CC1CCCCC1)[C@H](CC)N(O)C=O)C(=O)Nc1ccccn1 [TCMDC-137215] | 2.069% | –
O=C(/C=C/c1ccc(Cl)c(Cl)c1)NC1CCC(CN2CCC(c3c[nH]c4cc(C(F)(F)F)ccc34)CC2)CC1 (stereo not shown) [TCMDC-139869] | – | 50.13%
O=C(Nc1nc(-c2cc(F)ccc2F)cs1)c1cncc(Br)c1 [TCMDC-123613] | -58.06% | –
CN(C)c1ccc(CN2CCC(NC(=O)c3ccc(-c4cccc(Cl)c4)s3)CC2)cc1 [TCMDC-134329] | -64.24% | –
O=C(/C=C/c1ccc([N+](=O)[O-])cc1)NC1CCC(CN2CCC(c3c[nH]c4ccccc34)CC2)CC1 (stereo not shown) [TCMDC-139950] | – | 23.65%
Cn1c(NC2=NC3(c4ccccn4)N=C(Nc4nc5ccccc5n4C)NC3(c3ccccn3)N2)nc2ccccc21 (stereo not drawn) [TCMDC-139096] | 50.49% | –
O=C(C=Cc1ccc(F)c(Br)c1)NC1CCC(CN2CCC(c3c[nH]c4ccccc34)CC2)CC1 (stereo not shown) [TCMDC-139919] | – | -60.64%
CCc1ccccc1-c1csc(C(=O)NCC2CCN(Cc3ccc(C(C)(C)C)cc3)C2)c1 (stereo not shown) [TCMDC-134448] | 91.94% | –
COc1ccccc1C(C)NCC(=O)Nc1ccccc1Sc1ccccc1 (stereo not drawn) [TCMDC-124877] | -2.069% | –
CCOc1ccc(C(=O)Nc2cc(Br)c3c(c2)CNCC3)cc1C(F)(F)F [TCMDC-139732] | 37.39% | –
Cc1ccc(Nc2c3ccccc3nc3ccc(C)cc23)cc1 [TCMDC-124153] | -51.64% | –
NC(=O)c1ccc2[nH]cc(C3CCN(CC4CCC(NC(=O)/C=C/c5ccc(Cl)c(Cl)c5)CC4)CC3)c2c1 (stereo not shown) [TCMDC-139885] | – | 5.306%
Cc1ccc2[nH]cc(C3CCN(CC4CCC(NC(=O)/C=C/c5ccc(Cl)c(Cl)c5)CC4)CC3)c2c1 (stereo not shown) [TCMDC-139630] | – | -23.48%
Cc1[nH]c(C)c(-c2ccc(Oc3ccc(Cl)cc3)cc2)c(=O)c1C [TCMDC-137378] | 85.12% | –

SMILES | % Inhibition | % Inhibition (% Inhibition)
CC(C)C[C@@H](/C=N/N1CCOC1=O)NC(=O)[C@H](CC(C)C)NC(=O)c1ccc(F)cc1 [TCMDC-136186] | -17.2% | –
COc1ccc(CNCc2ccc(F)cc2)cc1-c1cccc(S(=O)(=O)NCCN2CCCC2)c1 [TCMDC-132223] | 101.2% | –
CC(C)c1ccc(CN2CCCCC(NC(=O)c3cc(-c4ccccc4Cl)cs3)C2)cc1 (stereo not shown) [TCMDC-134464] | -27.61% | –
NC(N)=NN=Cc1c2ccccc2c(Cl)c2ccc(Cl)cc12 [TCMDC-137911] | 98.76% | –
CC(C)(C)CC(C)(C)c1ccc(O)c(CNC2CCCCC2)c1 [TCMDC-137604] | 41.75% | –
CCc1ccc(Cc2cnc3nc(N)nc(N)c3c2C)cc1CC [TCMDC-138054] | 77.27% | –
O=C(Nc1ccc(-c2cccc(-c3nc4ccc(C(F)(F)F)cc4[nH]3)c2)cc1)c1cccnc1 [TCMDC-136926] | 86.45% | –
Cc1cc(-c2nc3ccc(C(=O)NCc4ccccc4)cc3n2C2CCN(C(=O)c3ccc(-c4ccccc4)cc3)CC2)ccn1 [TCMDC-135884] | 25.38% | –
O=C(/C=C/c1ccc(Cl)c(Cl)c1)NC1CCC(CN2CCC(c3c[nH]c4cc(C(F)(F)F)ccc34)CC2)CC1 (stereo not shown) [TCMDC-139868] | – | 4.839%
O=C(/C=C/c1ccc(Cl)c(Cl)c1)NCCCCCN1CCCN(C(=O)Nc2ccc([N+](=O)[O-])cc2)CC1 [TCMDC-135754] | -58.55% | –
Cc1cccc2[nH]cc(C3CCN(CCC4CCN(C(=O)/C=C/c5ccc(Cl)c(Cl)c5)CC4)CC3)c12 [TCMDC-140124] | -19.67% | –
CC(=O)Nc1ccc2[nH]cc(C3CCN(CC4CCC(NC(=O)/C=C/c5ccc(Cl)c(Cl)c5)CC4)CC3)c2c1 (stereo not shown) [TCMDC-139852] | – | 29.73%
CCN(CC)CCCNc1c2ccccc2nc2ccccc12.Cl [TCMDC-125517] | 76.48% | –
O=C(Nc1ccc(Cl)cn1)c1sc2ccccc2c1O [TCMDC-124520] | -11.35% | –
O=C(/C=C/c1ccc(Cl)cc1)NC1CCC(CN2CCC(c3c[nH]c4ccccc34)CC2)CC1 (stereo not shown) [TCMDC-139701] | – | 108.5%
Clc1ccc(C2CCN(CCCOc3ccc4c(c3)CCNCC4)CC2)cc1 [TCMDC-141782] | 72% | –
Cc1cccc(C)c1CNc1ccnc2cc(C#N)ccc12 [TCMDC-132170] | 2.762% | –
COc1c(C2=CCN(CCCCNC(=O)c3ccc(-c4ccc(C#N)cc4)cc3)CC2)ccc2c1CCCC2 [TCMDC-138753] | -8.55% | –
CC(=O)Nc1ccc2[nH]cc(C3CCN(CC4CCC(NC(=O)/C=C/c5ccc(Cl)c(Cl)c5)CC4)CC3)c2c1 (stereo not shown) [TCMDC-139851] | – | 9.174%
CC(=O)N[C@H](C(=O)Nc1cccc(-c2ccc(-c3nc4cccc(C)c4[nH]3)s2)c1)C(C)C [TCMDC-136855] | 31.89% | –
CCOC(=O)C1=C(C)NC(Cn2ccnc2)=C(C(=O)OCC)C1c1ccc(C(C)(C)C)cc1 (stereo not shown) [TCMDC-138170] | 12.53% | –
O=C(Nc1cccc(OC2CCN(Cc3ccc(F)cc3)CC2)c1)c1ccc(C(F)(F)F)cc1 [TCMDC-133734] | -18.45% | –
